Experimental data as given in PubChem BioAssay AID588493 (Sanford-Burnham Center for Chemical Genomics, 2011).
Where “and” joins values, the source holds several entries; their conditions need not be identical. Equal entries are not always repeated. The campaign covered roughly 360,000 compounds. About 2,100 (0.58%) were called active.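 How the source made its calls: active means inhibition at 20 µM, scaled to each plate's controls, above about 33% (limit read from the data); inactive means the rest.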 The list comes from a sample in which actives are over-represented; it also holds similar structures and randomly drawn compounds.

Molecular target: 26S proteasome non-ATPase regulatory subunit 14 (Homo sapiens) (UniProt O00487)
Experiment: Rpn11 (PSMD14) deubiquitinase inhibitors, primary screen, biochemical, fluorescence polarization, uHTS (AID 588493)
Conditions: human 26S proteasome, Ub4-pepOG fluorescence polarization; at 20 µM; stronger effect = higher value; 20S core pre-blocked with epoxomicin

Sequence of 26S proteasome non-ATPase regulatory subunit 14 (Homo sapiens) (O00487 whole entry, looked up): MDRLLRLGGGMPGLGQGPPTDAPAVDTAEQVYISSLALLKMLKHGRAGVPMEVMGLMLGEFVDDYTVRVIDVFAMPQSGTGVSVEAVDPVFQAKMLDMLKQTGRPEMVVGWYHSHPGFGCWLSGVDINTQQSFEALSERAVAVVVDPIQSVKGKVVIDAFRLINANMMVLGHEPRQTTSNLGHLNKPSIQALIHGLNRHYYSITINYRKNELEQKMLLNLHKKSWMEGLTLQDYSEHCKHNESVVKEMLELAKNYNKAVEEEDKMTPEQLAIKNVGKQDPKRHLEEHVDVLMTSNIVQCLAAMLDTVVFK

Compound	inhibition
Cc1ccc(NC(=O)COc2ccc(/C=N\NC(=O)c3cccnc3)cc2)cc1C	91% (active)
CN(C)c1ccc(-n2cccc2/C=C2/SC(=Nc3ccc(F)cc3)NC2=O)cc1	44% (active)
CCc1ccc2[nH]c(=O)c(Cc3ccccc3)c(O)c2c1	-4.6% (inactive)
COC(=O)[C@H](C(C)C)n1c(C)c(C(C)=O)c(C(C)=O)c1C	3.5% (inactive)
CC1(C(=O)NS(=O)(=O)c2ccccc2)CCN1C(=O)C1CCCCC1 (stereo unspecified)	-2.7% (inactive)
Cc1ccc(Nc2ccccc2N)cc1	53% (active)
N#Cc1c(-c2cccs2)nc(SCC(=O)c2ccc(Br)cc2)[nH]c1=O	68.3% (active)
N#C/C=C1\Sc2ccccc2C(=O)N1CC(=O)N1CCN(S(=O)(=O)c2ccccc2)CC1	5.4% (inactive)
O=C(Nc1ccc(-c2cscn2)cc1)C1CCCN(Cc2ccc(CO)o2)C1 (stereo unspecified)	-1.3% (inactive)
CCN(CC(=O)NCc1cccs1)S(=O)(=O)c1ccc(NC(C)=O)cc1	-1.7% (inactive)
COc1cccc(-c2nn(-c3ccccc3)cc2/C=C(\C#N)C(=O)NCCCn2ccnc2)c1	56% (active)
Cc1cc(/C=N/NC(=O)CC2(C)OCCO2)c(C)n1-c1ccc(Cl)c(Cl)c1	4.1% (inactive)
Cn1nnnc1SCC(=O)Nc1ccccc1C(=O)NC1CC1	5.5% (inactive)
COc1ccc(S(=O)(=O)N(C)C[C@H]2OCc3cnnn3CCCC(=O)N([C@H](C)CO)C[C@H]2C)cc1	-6.2% (inactive)
c1csc(-c2nnc(COc3ccc4c(c3)OCO4)o2)c1	-8.5% (inactive)
COc1ccc(/C=C(\C#N)C(=O)NCCCn2ccnc2)cc1	-1.5% (inactive)
CC(=O)N1c2ccccc2N(Cc2ccc([N+](=O)[O-])cc2)C(=O)C1(C)C	-1.8% (inactive)
CCOc1ccc(CN2CCN(Cc3ccc4cc(F)ccc4n3)CC2CCO)cc1 (stereo unspecified)	-0.7% (inactive)
CCCCC(C(=O)NC(C)(C)C)N(Cc1ccccc1)C(=O)c1snc(C(N)=O)c1N (stereo unspecified)	-1.4% (inactive)
Cc1ccc2cc(C#N)c(NCCNC(=S)NCCCN3CCOCC3)nc2c1	50.7% (active)
C#CCNc1nc(C(C)C)nc2c1nnn2Cc1ccccc1F	-3.7% (inactive)
COc1ccc(CNC(=O)C(C)n2nc(C)c3c(C)n(-c4ccccc4)nc3c2=O)c(OC)c1 (stereo unspecified)	0% (inactive)
CCOc1cc(/C=C2\SC(N3CCCC(C)C3)=NC2=O)ccc1O (stereo unspecified)	62.1% (active)

Compound	inhibition
CC(=O)Oc1cc2c(C(=O)NCCN3CCOCC3)c(C)oc2c2ccccc12	-0.1% (inactive)
CC(C)Oc1ccc(S(=O)(=O)N2CCOCC2)cc1NC(=O)C1CCCC1	2.4% (inactive)
CCC(C)Cn1c(O)cc2nn(-c3nc4ccccc4s3)c(=O)c-2c1C (stereo unspecified)	95.3% (active)
CN(Cc1ccccc1F)c1cc2c(c3c1ccn3C)C1CCC2O1 (stereo unspecified)	7.9% (inactive)
O=C1NC(=O)C2C1C(c1ccc([N+](=O)[O-])cc1)=NN2Cc1ccccc1 (stereo unspecified)	50.8% (active)
Cc1cc2cc(CNC(=O)c3cccs3)ccc2[nH]1	3.4% (inactive)
COC1=C/C(=C/c2c(N)n3nc(CC(=O)N4CCOCC4)sc3nc2=O)C=CC1=O	46.9% (active)
Cc1nc(N)sc1N=Nc1c(C)n(C)n(-c2ccccc2)c1=O	8.3% (inactive)
CCOc1ccc(-c2nc(C)sc2CC(=O)O)cc1	-1.6% (inactive)
CCCCCCSc1ccc([C@@H]2[C@@H]3C(=O)N(CC)C(=O)[C@@H]3[C@]3(C(=O)OC)CCCCN23)cc1OC	15.9% (inactive)
CC(=O)c1sc(N)nc1C	-7.7% (inactive) and -13.1% (inactive)
Cc1cc(C)cc(NC(=S)NCCCN2CCOCC2)c1	0.3% (inactive)
COc1ccc(Cl)cc1NC(=O)COC(=O)c1ccc(Br)o1	-3.1% (inactive)
CC(C)Cn1c(CCC(=O)O)ccc1-c1cccs1	39.7% (active)
S=C(NCCCc1ccccc1)Nc1ccc(Br)cc1	1% (inactive)
C=CCn1c(=S)[nH]c2scc(-c3ccco3)c2c1=O	48.1% (active)
CCS(=O)(=O)C1=NSC2=NC(=O)/C(=C\c3ccc(OS(=O)(=O)c4ccccc4)cc3)C(=N)N21	22.6% (inactive)
CSc1ccc(C#N)cc1NC(=O)c1cccc(Cl)c1	7.6% (inactive)
CN(C)CCOC1c2ccccc2-c2ccccc21	95.3% (active)
C=CC[n+]1c(-c2ccc(C)cc2)csc1NNC(=O)Nc1ccccc1	42.6% (active)
CCCCc1nnc(NC(=O)CS(=O)(=O)Cc2ccccc2)s1	5.2% (inactive)
COc1ccc(C(CC(=O)Nc2ccc(C)cc2)NC(=O)C(F)(F)F)cc1 (stereo unspecified)	-7.5% (inactive)
COC(=O)Cc1csc(/N=C/c2c(O)n(-c3cccc(C(F)(F)F)c3)c(=O)c3ccccc23)n1	33.4% (inactive)

Compound	inhibition
COC(=O)c1ccc(CNC(=O)c2ccc3oc(C(C)C)nc3c2)cc1	-13.2% (inactive)
CCCc1cc(=O)[nH]c(SCC(=O)Nc2sc3c(c2C#N)CCCC3)n1	2% (inactive)
Cc1ccc(C(=O)NCC(=O)OCc2nnc(-c3ccccc3)o2)cc1	3% (inactive)
CCCNC(=O)C1(C)CCN(C(=O)c2ccccc2OC(F)(F)F)C1 (stereo unspecified)	-2.7% (inactive)
CC(C)=C(NC(=O)c1ccco1)C(=O)NCCc1nc2ccccc2[nH]1	-7.6% (inactive)
C=CCn1c(-c2ccccc2OCC)n[nH]c1=S	-4.4% (inactive)
Cc1c(OC(C)C(=O)N[C@@H](Cc2ccccc2)C(=O)O)ccc2c3c(c(=O)oc12)CCCC3 (stereo partly specified)	-4.9% (inactive)
COc1ccc(OC(C)C(=O)Nc2cccnc2)cc1 (stereo unspecified)	-6% (inactive)
O=C(NNC(=O)c1ccc(-c2ccccc2)cc1)Nc1ccccc1	-0.3% (inactive)
Cc1cccc(NS(=O)(=O)c2ccc([N+](=O)[O-])cc2)n1	-2.6% (inactive)
CC1CCCCC1NC(=O)CCS(=O)(=O)c1cccc2nonc12 (stereo unspecified)	-3.4% (inactive)
COc1ccc(NC(=O)C(CC(C)C)NS(=O)(=O)c2ccc3c(c2)CCN3C(C)=O)cc1OC (stereo unspecified)	6.4% (inactive)
COCCCNC(=O)Cn1c(=O)n(Cc2ccccc2Cl)c(=O)c2cc(OC)c(OC)cc21	-0.4% (inactive)
COc1cccc(NC(=O)CC(c2ccc(OC(C)C)cc2)c2ccccc2OC)c1 (stereo unspecified)	-1.6% (inactive)
Cc1cc2nc(-c3ccco3)c(Cc3cccc(F)c3)n2c(C)c1Br	11.6% (inactive)
CC(=NCc1ccc2c(c1)OCO2)C1=C(O)c2ccccc2C1=O	-6.8% (inactive)
Cc1ccc(NC(=O)CN(C)Cc2ccc(F)cc2)c([N+](=O)[O-])c1	-8.1% (inactive)
CCOc1ncccc1C(=O)OCC(=O)Nc1cccc(S(=O)(=O)N2CCCCCC2)c1	1.7% (inactive)
C=CCn1c(SCC(=O)NCc2ccccc2)nnc1-c1cc(Br)ccc1O	37.3% (active)
Cc1ccc2c(c1)nnc1nnc(SCC(=O)O)n12	-12% (inactive)
COc1cc(OC)cc(C(=O)Nc2ncc3c(n2)CC(C)(C)CC3=O)c1	1.2% (inactive)
CCOc1ccc(NC(=O)c2ccc(NC(=O)COC(=O)c3ccc(NC(=O)CC#N)cc3)cc2)cc1	128% (active)
CCCOc1ccc(Cn2c(O)cc(=O)[nH]c2=O)cc1	65.3% (active)

Compound	inhibition
COc1ccc(CC(N)c2csc(NC(=O)Nc3ccc(C(C)C)cc3)n2)cc1 (stereo unspecified)	2.4% (inactive)
CCOc1ccc(-n2c(O)c(/C=N/c3ccnn3Cc3ccncc3)c3ccccc3c2=O)cc1	76.5% (active)
Cc1ccc(CCNC(=O)CN2C(=O)CSc3ccc(S(=O)(=O)N4CCOCC4)cc32)cc1	-1.8% (inactive)
CC(=O)Nc1ccc(NC(=O)CSCc2cnn(-c3ccccc3)c2-n2cccc2)cc1	-1.2% (inactive)
CCCCN(C(=O)C1CCC1)c1c(N)n(Cc2ccccc2)c(=O)[nH]c1=O	-10.9% (inactive)
CCCCNC(=O)C(C)N(CCN(C)C)C(=O)CCCN1C(=O)NC(c2ccc(Cl)cc2)C(C(=O)OCc2ccccc2)=C1C (stereo unspecified)	-1.7% (inactive)
CN1CCNC(=O)C1CC(=O)N1CC=C(c2ccc(F)cc2)CC1 (stereo unspecified)	-2.3% (inactive)
Cn1cnnc1SCC(=O)Nc1ccc(N2CCOCC2)cc1	7.5% (inactive)
CCc1ccc(NC(=O)CS(=O)CC(=O)NCCCc2ccccc2)cc1 (stereo unspecified)	43.6% (active)
COc1cccc(CN(C)CC(=O)Nc2sc3c(c2C#N)CCC3)c1	18% (inactive)
CC(=O)c1sc(NC(=O)C2=NN(c3ccccc3)C(=O)CC2)nc1C	1.1% (inactive)
Cc1ccc(Cc2c(-c3ccco3)nc3ccc(Cl)cn23)cc1	18.2% (inactive)
Nc1nonc1-n1nnc(C(=O)N/N=C/c2cc(Br)ccc2O)c1CSC1=NCCS1	43.6% (active)
O=C(c1ccc(OC2CCN(C(=O)c3cccnc3)CC2)cc1)N1CCCCCC1	-0.5% (inactive)
CCOc1ccc(NC(=O)c2cccc3c2C(=O)N(CC2CCCO2)C3)cc1 (stereo unspecified)	-0.9% (inactive)
O=C1Nc2ccc(Br)cc2/C1=N/N=C/C1=C(N2CCOCC2)C(=C\c2ccccc2)/CC1	8% (inactive)
C=CCNC(=O)C1CC=CCC1C(=O)O (stereo unspecified)	3.6% (inactive)
N#Cc1c(-c2ccc(Cl)cc2)c2c([nH]c1=S)CCCC2	10.1% (inactive)
CC1(C)C(C=C(Cl)Cl)C1C(=O)N(Cc1ccc(Cl)cc1)C1CCS(=O)(=O)C1 (stereo unspecified)	-6.8% (inactive)
CCCCC(=O)Nc1nc(C)c(-c2csc(Nc3ccc(Cl)cc3)n2)s1	13.9% (inactive)
O=C1c2ccccc2S(=O)(=O)c2cc(N3CCN(c4ccccn4)CC3)ccc21	40.2% (inactive)
COC(=O)c1ccc(C(NC(=O)OCc2ccccc2)/C(F)=C/[C@@H](C)C(=O)O)cc1 (stereo partly specified)	-4.9% (inactive)
